# Most compounds without a hit are left out; they make up all but 5.9% or so of the library.
# ALR H2O2 inh – inhibitors of human ALR sulfhydryl oxidase, primary screen, biochemical, H2O2 detection, HRP-luminol luminescence, single point | 290,000 tested, 3.8% active | AID 485317, 2010 | FAD-linked sulfhydryl oxidase ALR (Homo sapiens), P55789 | purified ALR, DTT oxidation | inhibition, % (concentration not given with the values);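 active means mean replicate inhibition above about 79%, with every replicate also reaching it, limit read from the data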
# LANA-H2B inh – blockers of LANA interaction with H2A/H2B – biochemical, FP readout, HTS, primary screen; inhibition, % (concentration not given with the values); 320,000 tested, 0.6% active; cell-free LANA-H2A/H2B peptide, fluorescence polarization; in the data active means inhibition mostly above about 10%, no sharp cut-off; inactive means mostly below about 6.7%
# PRMT1 inh – PRMT1 methyltransferase inhibitors, primary screen, biochemical, fluorescence polarization; Protein arginine N-methyltransferase 1 (Homo sapiens), Q99873; recombinant PRMT1, activity-based probe fluorescence polarization; inhibition, % at 2.79 µM; 370,000 tested, 1.3% active;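 active means inhibition above about 21% made by adding two undisclosed values, limit read from the data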
# rCAG RNA binder – binders of r(CAG) RNA repeats, primary screen, biochemical, fluorescence; inhibition, % at 3 µM; AID 651821, 2012; r(CAG) RNA repeat, TO-PRO-1 dye displacement fluorescence; 370,000 tested, 1.3% active;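 active means inhibition above the plate cutoff, the mean of all test compounds on that plate plus 3 SD, cut at about 35% in these data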;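 further: 0% = DMSO alone and 100% = 100 µM mitoxantrone as full dye displacement; higher means more dye released from RNA so lower well fluorescence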
# ABHD5 PLIN5 PPI – ABHD5-PLIN5 interaction inhibitors, primary screen, cell lysate, split luciferase complementation, luminescence | inhibition, % at 4 µM | Split G. princeps luciferase complementation, 4 h | 360,000 tested, 0.78% active;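 active means inhibition above the mean inhibition across every tested compound plus 3 SD, cut at about 22% in these data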;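 further: 0% = DMSO only wells and the 100% control is not disclosed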
# Rtt109 HAT inh – inhibitors of C. albicans Rtt109/Vps75 HAT, primary screen, biochemical, ThioGlo CoA-SH fluorescence, plate reader; purified Rtt109/Vps75, 4 h; Histone acetyltransferase RTT109 (Candida albicans (strain SC5314 / ATCC MYA-2876)), …; 330,000 tested, 0.16% active; AID 540336, 2011; inhibition, % at 34.9 µM;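 active means inhibition of at least 50% in every replicate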
# The depositor's hits bear a star; u = inconclusive; x = no result given.
SMILES,ALR H2O2 inh,LANA-H2B inh,PRMT1 inh,rCAG RNA binder,ABHD5 PLIN5 PPI,Rtt109 HAT inh
CC(=O)Nc1ccc(S(=O)(=O)NCCSCc2c(Cl)cccc2Cl)cc1,7.4,-1.5,3.7,2.5,1.3,-2.7
COc1cc(C2(c3ccc(O)c(OC)c3)C(=O)Nc3c(C)cc(Br)cc32)ccc1O,79.7*,0.9,-0.9,-0.8,-1.1,-1.1
O=C(CSc1nnc(-c2cnccn2)n1Cc1ccco1)c1ccc(Cl)cc1,0.0,1.8,1.6,6.4,21.6,x
CCOC(=O)c1oc2cccc(O)c2c1C,1.6,-1.2,1.3,1.1,0.5,16.2
CCc1cc(=O)oc2cc(C)cc(OCC(=O)NC3CC3)c12,-19.3,-1.1,-3.5,-3.0,1.4,7.7
CCOc1cc2c3c(c1)C1(OCCO1)C(=O)N3C(C)(C)CC2C (stereo not given),4.1,-3.5,-4.6,-7.7,-0.5,0.8
COc1ccc(-c2nc(CS(=O)CC(=O)NCCN3CCCCCC3)c(C)o2)cc1OC (stereo not given),99.6*,0.7,0.0,-5.0,8.4,20.0
CCOC(=O)CSc1ncnc2c1nnn2-c1ccc(F)cc1,-2.0,0.3,0.9,0.9,1.7,-1.8
Cc1cnc(NC(=O)c2ccc(-c3nc4ccccc4s3)o2)s1,3.0,28.8*,-1.4,10.4,-3.7,-5.5
COc1cccc(CNc2ccc3c(c2)ncn3C)c1OC,u,-1.9,5.0,-4.7,-1.7,-1.4
CCCNC(=O)C1CCN(S(=O)(=O)c2ccc3nc4c(c(C(=O)O)c3c2)CCCCC4)CC1,x,x,-2.3,1.6,-5.8,23.5
O=C(O)/C=C/c1ccc(O)c(O)c1,98.2*,-0.6,5.7,-0.3,-10.0,-0.1
N#C/C(=C/Nc1ccccc1)c1ccsc1,88.9*,-0.4,1.2,2.9,4.0,5.1
Cn1c2c(c(=O)[nH]c1=O)C(c1ccc(O)cc1)C1=C(N2)c2ccccc2C1=O (stereo not given),7.5,1.9,3.3,26.8,-1.4,0.7
C[C@H]1COc2cc(N3CCCC3)ccc2S(=O)(=O)N1C,x,x,-0.1,-0.1,x,x
N#C/C(=C\c1ccccc1C(F)(F)F)C(=O)Nc1ccccc1,90.2*,3.5,-1.2,0.4,1.6,-12.8
O=c1[nH]c(=S)[nH]c2scc(-c3ccc(Br)cc3)c12,-6.4,4.6,11.7,19.2,-8.0,-2.6
CC1CCOC(c2coc3ccccc3c2=O)O1 (stereo not given),3.4,0.5,-0.7,-0.7,-0.3,0.4
CCSc1nsc(NC(=O)Nc2ccccc2F)n1,x,-6.2,-2.0,25.6,-16.7,3.9
Cc1ccc(CNC(=O)c2cccc3c2C(=O)c2ccc(N4CCCCC4)cc2S3(=O)=O)cc1,0.3,3.5,0.2,-2.8,11.1,3.4
S=c1[nH]nc(Cc2cccc3ccccc23)n1-c1ccccc1,89.6*,-30.5,7.7,6.2,-0.2,23.6
O=C(O)c1ccc(N/N=C2/CCCc3ccccc32)cc1,97.9*,-6.5,13.9,6.9,-2.1,3.1
COc1ccc(NC(=O)CN2C(=O)S/C(=C/c3cccn3-c3ccc(C(=O)O)cc3)C2=O)cc1,20.7,1.2,1.1,24.0,0.3,-1.7
O=C(Nc1nnc(-c2ccc3c(c2)CCCC3)o1)C1CCCCC1,x,x,7.4,0.2,7.7,-0.3
O=C(CSCc1cc(=O)[nH][nH]1)Nc1ccc(F)cc1,14.1,18.5*,1.7,5.6,-7.3,x
SMILES,ALR H2O2 inh,LANA-H2B inh,PRMT1 inh,rCAG RNA binder,ABHD5 PLIN5 PPI,Rtt109 HAT inh
Cc1ccc(-c2cc[n+](Cc3ccccc3)cc2)cc1,-2.9,3.4,-2.1,3.2,5.5,5.3
CC1(C)Cc2c(C#N)c(N3CCOCC3)nc(-c3ccccc3)c2CO1,0.1,-4.7,-0.4,-2.7,-9.1,1.1
N#CC(C#N)=C1C=C2C=C(N3CCCCC3)CCC2CC1 (stereo not given),99.2*,-152.1,x,x,x,x
N#Cc1c(NC(=O)CSc2nc(N)cc(=O)[nH]2)sc2c1CCCCCC2,3.8,1.1,-0.7,17.2,-2.7,3.2
Cc1ccc(S(=O)(=O)NC2CCCCC2)cc1,2.1,45.2*,-0.2,-1.3,-0.7,2.3
O=C(NCc1n[nH]c(=S)n1-c1cccc(C(F)(F)F)c1)c1ccc(S(=O)(=O)N2CCCC2)cc1,3.3,0.5,8.9,11.0,-11.8,0.8
C=C(CN(C)C)C(=O)c1cc(C)ccc1C,x,x,16.2,0.2,67.1*,0.3
COc1ccccc1-c1ncn(Cc2cccc(-c3ccccc3)c2)c1-c1cc(C)cc(C)c1,x,x,-0.5,3.7,-7.4,x
CC(C)NC(=O)C1(C)CCN1CCC(=O)c1ccccc1 (stereo not given),x,x,2.7,-2.1,-2.4,x
CCNC(=O)c1c(NC(=O)c2cc(-c3cc(C)cc(C)c3O)n[nH]2)sc2c1CCCC2,x,x,-3.7,2.0,-3.6,7.4
COc1ccc(N2C(=O)c3n[nH]c(C)c3C2c2ccc(F)cc2)cc1 (stereo not given),x,x,1.9,-1.9,x,x
COc1ccc(N2CCN(CC(O)c3c[nH]c4ccc(OC)cc34)CC2C)cc1 (stereo not given),99.9*,3.4,-4.0,-5.4,-6.5,-3.0
COc1cc(/C=N/NC(=O)c2ccc(O)cc2)ccc1Oc1ccc([N+](=O)[O-])cn1,92.4*,4.8,0.8,6.8,5.4,5.7
Cc1ccc(-c2cc(N)nc(-c3ccccc3)c2)cc1,-17.4,31.3*,3.4,2.3,-17.2,-6.6
CN(C)c1ccc(CN(C(=O)c2ccccc2Br)C2CCS(=O)(=O)C2)cc1 (stereo not given),95.7*,-15.1,-0.2,-4.0,-2.3,-1.1
O=C(O)c1ccccc1C(=O)NCc1ccc(F)cc1,-4.4,19.7*,-2.6,1.3,0.3,1.0
O=C1CC2CCCN2C=C1I (stereo not given),-10.9,1.8,0.4,-1.4,-5.2,-6.0
Cc1ccc(Nc2nc(N3CCOCC3)nc(N3CCOCC3)n2)cc1,0.8,-2.4,-0.2,-5.3,4.1,0.2
O=c1[nH]c(=O)c2[nH]c(=S)[nH]c2[nH]1,x,x,80.4*,5.5,-32.4,6.7
CCN(CC)C(=O)CSC1=N/C(=C/c2ccco2)C(=O)N1c1ccc(OC)c(Cl)c1,97.5*,-6.5,17.9,18.5,13.3,-5.9

# Source: PubChem (several laboratories)
